In PubChem BioAssay (Tox21):
Values without a mark were called inactive. Inconclusive results are not listed. Entries that show only a call come without a potency. Calls of active or inactive are those of the source. Unless noted, the call rests on the fitted dose curve; in most records, active means well fitted curve in the direction sought with a large enough effect in the repeat runs; inconclusive means weak or mixed curves; inactive means no such curve, though single readings can be large; an effect the other way counts as inactive or inconclusive.

How the values were obtained:
[1] = qHTS assay to identify small molecule agonists of the sonic hedgehog signaling (Shh) pathway (AID 1259368; calls by dose curve; further: series mostly up to about 92 µM; nearly all actives have a fitted effect of over 15% in size)
Method in brief: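 NIH/3T3-derived 3T3Gli1-Luc cells carrying a stably integrated Gli1 response element–firefly luciferase reporter were plated, left 4 hr at 37 C, then given compounds in DMSO for 24 hr. Luminescence was read 30 min after adding luciferase reagent.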

[2] = qHTS assay to identify small molecule antagonists of the sonic hedgehog signaling (Shh) pathway (AID 1259369; calls by dose curve; further: nearly all actives have a fitted effect of over 45% in size; further: potency means the concentration at half of the fitted maximal effect)
Method in brief: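 NIH/3T3-derived 3T3Gli1-Luc cells with stably integrated Gli1-Luc reporter were preincubated 4hr at 37 C, then given compounds in DMSO plus Shh conditioned medium and incubated 24hr. Firefly luciferase luminescence read after 30min reagent at room temperature.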

[3] = molecular target: Estrogen receptor beta (Homo sapiens) (UniProt Q92731); assay: qHTS assay to identify small molecule agonists of the estrogen receptor beta (ER-beta) signaling pathway (AID 1259377; active means well fitted activation curve with a large enough effect in the signal ratio in the repeat runs, not every such curve was filed as active; the % refers to the signal ratio)
Sequence of Estrogen receptor beta (Homo sapiens) (Q92731 whole entry, looked up): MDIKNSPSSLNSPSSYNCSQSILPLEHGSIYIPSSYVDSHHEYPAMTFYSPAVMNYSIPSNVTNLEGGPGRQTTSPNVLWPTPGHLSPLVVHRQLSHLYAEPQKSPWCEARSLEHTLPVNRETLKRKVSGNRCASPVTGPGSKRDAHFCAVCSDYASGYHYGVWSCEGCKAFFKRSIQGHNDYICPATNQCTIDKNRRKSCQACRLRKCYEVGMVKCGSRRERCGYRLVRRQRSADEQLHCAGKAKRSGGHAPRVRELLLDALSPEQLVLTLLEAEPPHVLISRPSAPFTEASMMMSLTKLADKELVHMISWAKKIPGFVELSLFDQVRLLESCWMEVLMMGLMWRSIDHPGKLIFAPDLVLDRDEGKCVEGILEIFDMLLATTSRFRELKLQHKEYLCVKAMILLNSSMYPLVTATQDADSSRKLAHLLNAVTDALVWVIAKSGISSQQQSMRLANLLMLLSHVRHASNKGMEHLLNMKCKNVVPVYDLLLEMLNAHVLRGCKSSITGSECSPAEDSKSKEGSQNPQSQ
Method in brief: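 ER-beta-UAS-bla HEK293T (GripTite) cells carrying a UAS-driven beta-lactamase reporter, in medium with 2% charcoal-stripped FBS, were exposed to compounds for 16 hr at 37C; LiveBLAzer B/G FRET substrate was then added and fluorescence read after 2 hours at room temperature.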

[4] = qHTS assay to identify small molecule agonists of the estrogen receptor beta (ER-beta) signaling pathway - cell viability counter screen (AID 1259380); further: nearly all actives have a fitted effect of over 30% in size
Method in brief: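 ER-beta-UAS-bla HEK293T cells in medium with 2% charcoal-stripped FBS were preincubated 6 hr at 37C, dosed with compound in DMSO for 16 hr, then after the bla read, CellTiter-Glo was added for 30 min at room temperature; luminescence recorded.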

[5] = molecular target: Estrogen receptor (Homo sapiens) (UniProt P03372); assay: qHTS assay to identify small molecule agonists of the estrogen receptor alpha (ER-alpha) signaling pathway in the presence of an antagonist (AID 1259383; calls by dose curve; further: top concentration of the series differs between compounds; nearly all actives have a fitted effect of over 15% in size)
Sequence of Estrogen receptor (Homo sapiens) (P03372 whole entry, looked up): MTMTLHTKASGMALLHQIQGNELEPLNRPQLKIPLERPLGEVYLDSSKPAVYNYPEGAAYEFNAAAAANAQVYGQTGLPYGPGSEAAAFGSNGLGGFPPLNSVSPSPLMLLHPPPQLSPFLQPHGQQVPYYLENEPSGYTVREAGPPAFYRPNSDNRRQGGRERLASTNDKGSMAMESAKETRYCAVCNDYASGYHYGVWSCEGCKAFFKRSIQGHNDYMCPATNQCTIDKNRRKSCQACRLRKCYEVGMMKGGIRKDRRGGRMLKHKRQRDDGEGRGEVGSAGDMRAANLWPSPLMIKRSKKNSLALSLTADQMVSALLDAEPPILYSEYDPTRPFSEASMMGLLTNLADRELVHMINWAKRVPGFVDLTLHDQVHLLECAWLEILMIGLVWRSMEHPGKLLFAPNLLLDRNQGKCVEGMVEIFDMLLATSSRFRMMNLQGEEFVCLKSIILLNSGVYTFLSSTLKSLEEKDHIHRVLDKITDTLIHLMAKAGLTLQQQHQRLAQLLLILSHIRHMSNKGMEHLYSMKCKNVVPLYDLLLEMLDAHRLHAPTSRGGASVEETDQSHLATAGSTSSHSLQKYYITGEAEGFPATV
Method in brief: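 VM7Luc4E2 cells (endogenous full-length ER-alpha, 4×ERE-luciferase) were precultured 5 days in phenol red-free medium with 10% charcoal-stripped FBS, given 10.0nM ICI-182,780 (final), then treated with compounds at 15 concentrations for 22hr at 37C; luminescence read with ONE-Glo.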

[6] = qHTS assay to identify small molecule agonists or antagonists of the thyroid stimulating hormone receptor (TSHR) signaling pathway - wild type cell line counter screen (AID 1259384; calls by dose curve)
Method in brief: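 Wild-type HEK293 cells were plated 18 h at 37 C/5% CO2, pin-dosed with compound plus Ro20-1724 medium, held 30 min at room temperature, then given cAMP-d2 and anti-cAMP-cryptate; fluorescence was read after 1 h. Fifteen concentrations, triplicate.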

[7] = molecular target: Thyrotropin receptor (Homo sapiens) (UniProt P16473); assay: qHTS assay to identify small molecule antagonists of the thyroid stimulating hormone receptor (TSHR) signaling pathway (AID 1259385; calls by dose curve; further: nearly all actives have a fitted effect of over 20% in size)
Sequence of Thyrotropin receptor (Homo sapiens) (P16473 whole entry, looked up): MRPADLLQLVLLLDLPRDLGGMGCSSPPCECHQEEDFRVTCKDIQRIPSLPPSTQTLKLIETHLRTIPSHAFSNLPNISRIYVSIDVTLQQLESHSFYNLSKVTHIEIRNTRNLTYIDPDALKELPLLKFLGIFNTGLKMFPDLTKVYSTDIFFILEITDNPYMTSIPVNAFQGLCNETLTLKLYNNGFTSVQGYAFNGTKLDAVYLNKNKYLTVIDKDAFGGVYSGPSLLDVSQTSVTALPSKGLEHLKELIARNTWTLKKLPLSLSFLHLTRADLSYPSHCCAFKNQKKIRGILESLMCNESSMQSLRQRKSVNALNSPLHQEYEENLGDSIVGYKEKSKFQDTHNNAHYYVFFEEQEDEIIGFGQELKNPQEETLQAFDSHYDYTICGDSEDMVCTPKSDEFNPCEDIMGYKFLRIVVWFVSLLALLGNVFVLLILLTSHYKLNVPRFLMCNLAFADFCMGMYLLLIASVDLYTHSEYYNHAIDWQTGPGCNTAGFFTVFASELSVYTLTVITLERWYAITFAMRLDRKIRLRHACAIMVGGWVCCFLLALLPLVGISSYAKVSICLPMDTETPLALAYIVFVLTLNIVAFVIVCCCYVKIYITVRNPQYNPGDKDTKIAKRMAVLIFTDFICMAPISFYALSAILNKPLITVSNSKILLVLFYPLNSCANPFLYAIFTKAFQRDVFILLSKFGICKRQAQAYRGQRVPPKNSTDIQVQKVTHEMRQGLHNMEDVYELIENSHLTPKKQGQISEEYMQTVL
Method in brief: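 TSHR-HEK293 cells were plated and held 18 h at 37C/5% CO2, then given compound plus Ro20-1724 and stimulated with TSH at 1.5 ng/mL final. After 30 min at room temperature, cAMP was detected with cAMP-d2/anti-cAMP-cryptate (1 h) by fluorescence.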

[8] = qHTS assay to identify small molecule agonists of the estrogen receptor alpha (ER-alpha) signaling pathway in the presence of an antagonist - cell viability counter screen (AID 1259386);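 further: cells exposed to compounds for 22 h at 37 °C before the viability read; nearly all actives have a fitted effect of over 30% in size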; further: potency means the concentration at half of the fitted maximal effect
Method in brief: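 VM7Luc4E2 cells (endogenous full-length ER-alpha, 4×ERE-luciferase) were held 5 days in phenol red-free medium with 10% charcoal-stripped FBS, plated, then given 10.0nM ICI-182,780 and compounds at 15 concentrations for 22hr at 37C; viability read by CellTiter-Fluor fluorescence.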

[9] = molecular target: Progesterone receptor (Homo sapiens) (UniProt P06401); assay: qHTS assay to identify small molecule antagonists of the progesterone receptor (PR) signaling pathway (AID 1346795; active means well fitted inhibition curve with a large enough effect in the signal ratio in the repeat runs, not every such curve was filed as active; the % refers to the signal ratio)
Sequence of Progesterone receptor (Homo sapiens) (P06401 whole entry, looked up): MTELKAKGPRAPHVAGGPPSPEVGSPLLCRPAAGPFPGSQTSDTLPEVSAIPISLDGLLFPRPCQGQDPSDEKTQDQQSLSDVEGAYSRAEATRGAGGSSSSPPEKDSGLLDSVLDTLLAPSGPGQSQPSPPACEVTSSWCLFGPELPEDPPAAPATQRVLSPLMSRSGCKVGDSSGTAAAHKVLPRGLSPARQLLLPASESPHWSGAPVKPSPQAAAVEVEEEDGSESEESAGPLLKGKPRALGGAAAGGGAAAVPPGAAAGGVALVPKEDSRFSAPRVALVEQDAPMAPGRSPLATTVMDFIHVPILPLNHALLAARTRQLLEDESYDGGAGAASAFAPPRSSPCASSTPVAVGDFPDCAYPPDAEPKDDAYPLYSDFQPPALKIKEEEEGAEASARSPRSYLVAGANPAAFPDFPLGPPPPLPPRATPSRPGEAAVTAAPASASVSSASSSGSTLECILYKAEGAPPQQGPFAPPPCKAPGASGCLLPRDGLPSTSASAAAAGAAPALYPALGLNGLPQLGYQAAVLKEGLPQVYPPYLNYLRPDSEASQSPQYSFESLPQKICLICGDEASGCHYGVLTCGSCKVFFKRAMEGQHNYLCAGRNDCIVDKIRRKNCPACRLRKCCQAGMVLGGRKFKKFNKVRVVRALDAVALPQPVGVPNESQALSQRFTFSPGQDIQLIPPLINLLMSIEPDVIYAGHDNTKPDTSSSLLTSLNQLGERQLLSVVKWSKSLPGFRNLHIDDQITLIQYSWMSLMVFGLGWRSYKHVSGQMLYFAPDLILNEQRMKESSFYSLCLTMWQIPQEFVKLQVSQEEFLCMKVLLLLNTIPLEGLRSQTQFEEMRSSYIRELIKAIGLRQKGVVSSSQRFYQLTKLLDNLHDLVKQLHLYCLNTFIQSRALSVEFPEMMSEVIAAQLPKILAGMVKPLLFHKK
Method in brief: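 PR-UAS-bla HEK293T cells carrying a UAS-driven beta-lactamase reporter were plated in medium with 2% charcoal-stripped FBS and rested 6 hr at 37C. Compounds were added with 1 nM R5020 (final) for 16 hr, then FRET substrate loaded 2 hr at room temperature.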

[10] = qHTS assay to identify small molecule antagonists of the progesterone receptor (PR) signaling pathway - cell viability counter screen (AID 1346798); further: series mostly up to about 92 µM; nearly all actives have a fitted effect of over 50% in size
Method in brief: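 PR-UAS-bla HEK293T cells in medium with 2% charcoal-stripped FBS were treated with compounds plus R5020 for 16 hr at 37C. Cell viability was then read by CellTiter-Glo luminescence after 30 min at room temperature in the same wells.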

[11] = qHTS assay to identify small molecule antagonists of the TGF-beta/Smad signaling pathway - cell viability counter screen (AID 1346824); further: nearly all actives have a fitted effect of over 50% in size
Method in brief: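 SBE-bla HEK 293T cells were plated overnight at 37 C, then given compounds in DMSO plus TGF-beta1 (added as 0.25 ng/mL solution) for 5 hr. After the bla read, CellTiter-Glo was added to the same wells and luminescence read after 30 min at room temperature.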

[12] = qHTS assay to identify small molecule agonists of the TGF-beta/Smad signaling pathway - cell viability counter screen (AID 1346829); further: top concentration of the series differs between compounds; nearly all actives have a fitted effect of over 45% in size
Method in brief: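 SBE-bla HEK 293T cells plated overnight, compound exposure 5 hr at 37 C. Viability read in the same wells by CellTiter-Glo luminescence after 30 min at room temperature, following the beta-lactamase read.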

[13] = qHTS assay to identify small molecule agonists of the TGF-beta/Smad signaling pathway (AID 1346859; active means well fitted activation curve with a large enough effect in the signal ratio in the repeat runs, not every such curve was filed as active; the % refers to the signal ratio; further: series mostly up to about 77 µM)
Method in brief: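 HEK 293T cells stably carrying a beta-lactamase reporter driven by the Smad binding element were seeded overnight, exposed to DMSO-dissolved compounds for 5 hr at 37 C, 5% CO2, then loaded with FRET substrate for 2 hr at room temperature.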

[14] = qHTS assay to identify small molecule agonists of the androgen receptor (AR) signaling pathway in the presence of an antagonist - cell viability counter screen (AID 1259379); further: nearly all actives have a fitted effect of over 25% in size; further: potency means the concentration at half of the fitted maximal effect
Method in brief: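 MDA-kb2 human breast carcinoma cells (stable MMTV-luciferase, AR/GR responsive) were seeded 3,000 cells/well, pre-incubated 5 hr at 37C without CO2, then given 3.0uM nilutamide and compounds at 15 concentrations for 16 hr. Viability was read by CellTiter-Fluor fluorescence.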

[15] = qHTS assay to identify small molecule antagonists of the estrogen receptor beta (ER-beta) signaling pathway - cell viability counter screen (AID 1259382); further: series mostly up to about 92 µM; nearly all actives have a fitted effect of over 55% in size
Method in brief: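 ER-beta-UAS-bla HEK293T cells (2,000/well, 2% charcoal-stripped FBS) were pre-incubated 6 hr at 37C, then given compound plus 1nM final 17-beta-estradiol for 16 hr. Viability was read in the same wells by CellTiter-Glo luminescence after 30 min at room temperature.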

[16] = qHTS assay to identify small molecule agonists of the progesterone receptor (PR) signaling pathway - cell viability counter screen (AID 1346799; calls by dose curve; further: nearly all actives have a fitted effect of over 45% in size)
Method in brief: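 PR-UAS-bla HEK293T cells, 3,000 per well in medium with 2% charcoal-stripped FBS, were preincubated 6 hr at 37C, then exposed to compounds for 16 hr; viability was read as CellTiter-Glo luminescence after 30 min at room temperature.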

[17] = molecular target: Thyrotropin-releasing hormone receptor (Homo sapiens) (UniProt P34981); assay: qHTS assay to identify small molecule antagonists of the thyrotropin-releasing hormone receptor (TRHR) signaling pathway (AID 1346877; active means well fitted inhibition curve with a large enough effect in the repeat runs, not every such curve was filed as active; further: series mostly up to about 51 µM)
Sequence of Thyrotropin-releasing hormone receptor (Homo sapiens) (P34981 whole entry, looked up): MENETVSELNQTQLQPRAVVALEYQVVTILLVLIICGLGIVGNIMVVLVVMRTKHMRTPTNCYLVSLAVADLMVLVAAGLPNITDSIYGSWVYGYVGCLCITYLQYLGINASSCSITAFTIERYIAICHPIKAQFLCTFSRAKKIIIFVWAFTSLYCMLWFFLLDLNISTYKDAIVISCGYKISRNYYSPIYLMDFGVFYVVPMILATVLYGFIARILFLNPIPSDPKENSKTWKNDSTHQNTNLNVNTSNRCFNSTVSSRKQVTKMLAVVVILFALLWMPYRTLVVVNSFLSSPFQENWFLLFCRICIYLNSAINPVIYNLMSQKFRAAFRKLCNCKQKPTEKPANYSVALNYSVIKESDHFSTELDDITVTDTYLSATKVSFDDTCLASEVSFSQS
Method in brief: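 TRHR-expressing HEK293 cells were seeded, cultured 18 h at 37 °C, then loaded with calcium dye for 2 h. Compounds were pre-incubated 5 min at room temperature before 1 nM TRH (final) was added, and kinetic fluorescence was recorded for 3 min.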

[18] = molecular target: Progesterone receptor (Homo sapiens) (UniProt P06401); assay: qHTS assay to identify small molecule agonists of the progesterone receptor (PR) signaling pathway (AID 1346784; calls by dose curve; further: nearly all actives have a fitted effect of over 30% in size)
Method in brief: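 PR-UAS-bla HEK 293T cells carrying a UAS-driven beta-lactamase reporter were seeded in medium with 2% charcoal-stripped FBS, preincubated 6 hr at 37C, then exposed to compounds in DMSO for 16 hr; agonism was read by LiveBLAzer B/G FRET fluorescence.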

[19] = molecular target: Estrogen receptor beta (Homo sapiens) (UniProt Q92731); assay: qHTS assay to identify small molecule antagonists of the estrogen receptor beta (ER-beta) signaling pathway (AID 1259378; active means well fitted inhibition curve with a large enough effect in the signal ratio in the repeat runs, not every such curve was filed as active; the % refers to the signal ratio)
Method in brief: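 ER-beta-UAS-bla HEK293T (GripTite) cells in 2% charcoal-stripped FBS medium were preincubated 6 hr at 37C, dosed with compound, then stimulated with 1 nM E2 (final) for 16 hr; beta-lactamase reporter read by B/G FRET fluorescence after 2 hr substrate loading.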

[20] = molecular target: Androgen receptor (Homo sapiens) (UniProt P10275); assay: qHTS assay to identify small molecule agonists of the androgen receptor (AR) signaling pathway in the presence of an antagonist (AID 1259381; calls by dose curve; further: nearly all actives have a fitted effect of over 15% in size)
Sequence of Androgen receptor (Homo sapiens) (P10275 whole entry, looked up): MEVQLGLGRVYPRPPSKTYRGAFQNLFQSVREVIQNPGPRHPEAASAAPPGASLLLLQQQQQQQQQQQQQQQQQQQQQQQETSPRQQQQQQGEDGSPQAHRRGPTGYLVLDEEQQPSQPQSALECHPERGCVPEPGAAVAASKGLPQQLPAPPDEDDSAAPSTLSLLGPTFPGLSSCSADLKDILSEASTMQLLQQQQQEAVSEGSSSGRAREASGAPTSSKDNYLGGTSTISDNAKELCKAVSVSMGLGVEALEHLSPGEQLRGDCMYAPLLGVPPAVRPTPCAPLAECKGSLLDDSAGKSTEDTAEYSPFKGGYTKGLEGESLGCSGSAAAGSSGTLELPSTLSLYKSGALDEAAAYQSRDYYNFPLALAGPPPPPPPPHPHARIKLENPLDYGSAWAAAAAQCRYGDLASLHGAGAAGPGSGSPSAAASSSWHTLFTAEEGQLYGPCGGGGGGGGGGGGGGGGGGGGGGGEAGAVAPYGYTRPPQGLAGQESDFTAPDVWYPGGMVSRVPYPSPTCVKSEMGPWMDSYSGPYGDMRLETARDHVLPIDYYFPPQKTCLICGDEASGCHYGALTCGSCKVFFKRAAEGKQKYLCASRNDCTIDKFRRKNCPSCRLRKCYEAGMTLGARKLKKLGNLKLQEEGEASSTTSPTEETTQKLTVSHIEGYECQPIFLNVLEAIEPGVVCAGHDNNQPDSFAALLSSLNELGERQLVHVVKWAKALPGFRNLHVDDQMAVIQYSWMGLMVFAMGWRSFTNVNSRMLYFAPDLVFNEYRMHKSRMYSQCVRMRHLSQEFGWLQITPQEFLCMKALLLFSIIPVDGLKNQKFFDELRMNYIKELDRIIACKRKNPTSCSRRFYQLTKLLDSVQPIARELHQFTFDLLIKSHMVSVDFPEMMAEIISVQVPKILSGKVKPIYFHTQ
Method in brief: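 MDA-kb2 human breast carcinoma cells carrying an MMTV-luciferase reporter (AR- and GR-responsive) were treated with compounds at 15 concentrations plus 3.0uM final nilutamide for 16hr at 37C without CO2; luminescence was read after ONE-Glo addition.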

Row | SMILES | Potency [1] | Potency [2] | Potency [3] | Potency [4] | Potency [5] | outcome [6] | Potency [7] | Potency [8] | Potency [9] | Potency [10] | outcome [11] | outcome [12] | outcome [13] | Potency [14] | Potency [15] | Potency [16] | outcome [17] | Potency [18] | Potency [19] | Potency [20]
1 | CCCCN(CCCC)C(=S)SSC(=S)N(CCCC)CCCC | inactive | 1.91 µM (active) | inactive | inactive | inactive | inactive | inactive | inactive | inactive | inactive | inactive | inactive | inactive |  |  |  |  |  |  | 
2 | CCOCCn1c(C2CCN(CCc3ccc(C(C)(C)C(=O)O)cc3)CC2)nc2ccccc21 | inactive | inactive | inactive | inactive | inactive | inactive | inactive | inactive | inactive | inactive | inactive | inactive | inactive | inactive | inactive | inactive | inactive |  |  | 
3 | CCC(=O)OC/C=C/c1ccccc1 | inactive | inactive | inactive | inactive |  |  |  | inactive | inactive | inactive | inactive | inactive | inactive | inactive | inactive | inactive |  | inactive |  | 
4 | NC(=O)Cn1c(=O)cc(CCN2CCN(c3nccc4sccc34)CC2)c2ccc(F)cc21 | inactive | 4.86 µM (active) |  |  | inactive |  |  |  | inactive |  | inactive | inactive |  |  | inactive |  |  | inactive |  | 
5 | CC1C2CC(CC2C2CCCC(O)C2)C1(C)C (centres undefined) | inactive | inactive |  |  |  | inactive | inactive | inactive |  |  | inactive | inactive | inactive | inactive |  | inactive |  |  |  | 
6 | O=C(N/N=C/c1ccc([N+](=O)[O-])o1)c1ccc(O)cc1 | inactive | 11.9 µM (active) |  |  | inactive | inactive | inactive | 29.8 µM (active) |  | inactive | inactive | inactive | inactive | 11.9 µM (active) | inactive |  |  | inactive |  | 
7 | COc1ccc([C@@H]2Sc3ccccc3NC(=O)[C@@H]2O)cc1 | inactive | inactive |  | inactive | inactive | inactive | inactive | inactive |  |  | inactive | inactive | inactive | inactive | inactive | inactive |  | inactive |  | 
8 | CCCCCCCC/C=C\CCCCCCCC(=O)OC | inactive | inactive |  | inactive |  | inactive | inactive | inactive | inactive |  | inactive | inactive | inactive | inactive | inactive |  |  | inactive | inactive | 
9 | OCC1CC=CCC1 (centres undefined) | inactive | inactive |  | inactive |  | inactive | inactive | inactive | inactive | inactive | inactive | inactive | inactive | inactive | inactive | inactive |  | inactive |  | inactive
10 | CC(C)CCCC(=O)O | inactive | inactive |  | inactive |  |  |  | inactive | inactive | inactive | inactive | inactive | inactive | inactive | inactive |  |  | inactive |  | 
11 | Nc1ccc(S(=O)(=O)O)c(N)c1 | inactive | inactive |  | inactive | inactive | inactive | inactive | inactive | inactive | inactive | inactive | inactive | inactive | inactive | inactive | inactive |  |  |  | 
12 | CCCCCCOC(=O)CCCCCCCC(=O)OCCCCCC | inactive | inactive |  | inactive |  | inactive | inactive | inactive | inactive | inactive | inactive | inactive | inactive | inactive | inactive | inactive | inactive | inactive |  | 
13 | COC(=O)c1cc(S(N)(=O)=O)ccc1OC | inactive | inactive |  | inactive | inactive | inactive | inactive | inactive | inactive | inactive | inactive | inactive | inactive | inactive | inactive | inactive |  | inactive |  | inactive
14 | C[N+](C)(C)CCOC(N)=O | inactive | inactive |  | inactive |  | inactive | inactive | inactive | inactive | inactive | inactive | inactive | inactive | inactive | inactive |  |  | inactive |  | inactive
